Tests used:
[1] = target: Serine/threonine-protein kinase MRCK alpha (Homo sapiens) (UniProt Q5VT25); conditions: at 0.1 µM
[2] = target: Serine/threonine-protein kinase MRCK alpha (Homo sapiens) (UniProt Q5VT25); conditions: at 1 µM
[3] = target: Serine/threonine-protein kinase MRCK beta (Homo sapiens) (UniProt Q9Y5S2); conditions: at 0.1 µM
[4] = target: Serine/threonine-protein kinase MRCK beta (Homo sapiens) (UniProt Q9Y5S2); conditions: at 1 µM
[5] = target: Ribosomal protein S6 kinase alpha-5 (Homo sapiens) (UniProt O75582); conditions: at 0.1 µM
[6] = target: Ribosomal protein S6 kinase alpha-5 (Homo sapiens) (UniProt O75582); conditions: at 1 µM
[7] = target: Ribosomal protein S6 kinase alpha-4 (Homo sapiens) (UniProt O75676); conditions: at 0.1 µM
[8] = target: Ribosomal protein S6 kinase alpha-4 (Homo sapiens) (UniProt O75676); conditions: at 1 µM
[9] = target: Ribosomal protein S6 kinase beta-1 (Homo sapiens) (UniProt P23443); conditions: at 0.1 µM
[10] = target: Ribosomal protein S6 kinase beta-1 (Homo sapiens) (UniProt P23443); conditions: at 1 µM
[11] = target: T1, 3-phosphoinositide-dependent protein kinase 1 (Homo sapiens) (UniProt O15530); conditions: at 0.1 µM;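 further: values are mean inhibition of PDK1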
T1 sequence (whole entry): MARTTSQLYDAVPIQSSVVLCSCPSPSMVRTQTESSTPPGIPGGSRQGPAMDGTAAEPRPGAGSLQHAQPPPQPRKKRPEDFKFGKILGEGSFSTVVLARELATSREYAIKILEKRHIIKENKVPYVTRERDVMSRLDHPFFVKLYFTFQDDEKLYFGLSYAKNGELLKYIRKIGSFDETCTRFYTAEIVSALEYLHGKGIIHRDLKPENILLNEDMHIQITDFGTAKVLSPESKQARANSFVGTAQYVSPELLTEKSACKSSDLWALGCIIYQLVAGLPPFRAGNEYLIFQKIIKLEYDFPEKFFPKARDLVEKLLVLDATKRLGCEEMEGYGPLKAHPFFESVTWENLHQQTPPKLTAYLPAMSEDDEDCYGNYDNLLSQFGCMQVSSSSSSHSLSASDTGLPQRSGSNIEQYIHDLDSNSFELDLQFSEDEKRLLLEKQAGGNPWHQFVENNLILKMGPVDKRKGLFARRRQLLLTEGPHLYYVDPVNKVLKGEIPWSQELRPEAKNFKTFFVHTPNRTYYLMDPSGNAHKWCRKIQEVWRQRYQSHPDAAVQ

[12] = target: cAMP-dependent protein kinase catalytic subunit alpha (Homo sapiens) (UniProt P17612); conditions: at 0.1 µM
[13] = target: cAMP-dependent protein kinase catalytic subunit alpha (Homo sapiens) (UniProt P17612); conditions: at 1 µM
[14] = target: Protein kinase C alpha type (Homo sapiens) (UniProt P17252); conditions: at 0.1 µM
[15] = target: Protein kinase C alpha type (Homo sapiens) (UniProt P17252); conditions: at 1 µM
[16] = target: Protein kinase C beta type (Homo sapiens) (UniProt P05771); conditions: at 0.1 µM
[17] = target: Protein kinase C beta type (Homo sapiens) (UniProt P05771); conditions: at 1 µM
[18] = target: Protein kinase C eta type (Homo sapiens) (UniProt P24723); conditions: at 0.1 µM
[19] = target: Protein kinase C eta type (Homo sapiens) (UniProt P24723); conditions: at 1 µM
[20] = target: Protein kinase C gamma type (Homo sapiens) (UniProt P05129); conditions: at 0.1 µM;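 further: values are mean percent inhibition of PKC gamma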

Chain of Serine/threonine-protein kinase MRCK alpha (Homo sapiens) (Q5VT25 whole entry): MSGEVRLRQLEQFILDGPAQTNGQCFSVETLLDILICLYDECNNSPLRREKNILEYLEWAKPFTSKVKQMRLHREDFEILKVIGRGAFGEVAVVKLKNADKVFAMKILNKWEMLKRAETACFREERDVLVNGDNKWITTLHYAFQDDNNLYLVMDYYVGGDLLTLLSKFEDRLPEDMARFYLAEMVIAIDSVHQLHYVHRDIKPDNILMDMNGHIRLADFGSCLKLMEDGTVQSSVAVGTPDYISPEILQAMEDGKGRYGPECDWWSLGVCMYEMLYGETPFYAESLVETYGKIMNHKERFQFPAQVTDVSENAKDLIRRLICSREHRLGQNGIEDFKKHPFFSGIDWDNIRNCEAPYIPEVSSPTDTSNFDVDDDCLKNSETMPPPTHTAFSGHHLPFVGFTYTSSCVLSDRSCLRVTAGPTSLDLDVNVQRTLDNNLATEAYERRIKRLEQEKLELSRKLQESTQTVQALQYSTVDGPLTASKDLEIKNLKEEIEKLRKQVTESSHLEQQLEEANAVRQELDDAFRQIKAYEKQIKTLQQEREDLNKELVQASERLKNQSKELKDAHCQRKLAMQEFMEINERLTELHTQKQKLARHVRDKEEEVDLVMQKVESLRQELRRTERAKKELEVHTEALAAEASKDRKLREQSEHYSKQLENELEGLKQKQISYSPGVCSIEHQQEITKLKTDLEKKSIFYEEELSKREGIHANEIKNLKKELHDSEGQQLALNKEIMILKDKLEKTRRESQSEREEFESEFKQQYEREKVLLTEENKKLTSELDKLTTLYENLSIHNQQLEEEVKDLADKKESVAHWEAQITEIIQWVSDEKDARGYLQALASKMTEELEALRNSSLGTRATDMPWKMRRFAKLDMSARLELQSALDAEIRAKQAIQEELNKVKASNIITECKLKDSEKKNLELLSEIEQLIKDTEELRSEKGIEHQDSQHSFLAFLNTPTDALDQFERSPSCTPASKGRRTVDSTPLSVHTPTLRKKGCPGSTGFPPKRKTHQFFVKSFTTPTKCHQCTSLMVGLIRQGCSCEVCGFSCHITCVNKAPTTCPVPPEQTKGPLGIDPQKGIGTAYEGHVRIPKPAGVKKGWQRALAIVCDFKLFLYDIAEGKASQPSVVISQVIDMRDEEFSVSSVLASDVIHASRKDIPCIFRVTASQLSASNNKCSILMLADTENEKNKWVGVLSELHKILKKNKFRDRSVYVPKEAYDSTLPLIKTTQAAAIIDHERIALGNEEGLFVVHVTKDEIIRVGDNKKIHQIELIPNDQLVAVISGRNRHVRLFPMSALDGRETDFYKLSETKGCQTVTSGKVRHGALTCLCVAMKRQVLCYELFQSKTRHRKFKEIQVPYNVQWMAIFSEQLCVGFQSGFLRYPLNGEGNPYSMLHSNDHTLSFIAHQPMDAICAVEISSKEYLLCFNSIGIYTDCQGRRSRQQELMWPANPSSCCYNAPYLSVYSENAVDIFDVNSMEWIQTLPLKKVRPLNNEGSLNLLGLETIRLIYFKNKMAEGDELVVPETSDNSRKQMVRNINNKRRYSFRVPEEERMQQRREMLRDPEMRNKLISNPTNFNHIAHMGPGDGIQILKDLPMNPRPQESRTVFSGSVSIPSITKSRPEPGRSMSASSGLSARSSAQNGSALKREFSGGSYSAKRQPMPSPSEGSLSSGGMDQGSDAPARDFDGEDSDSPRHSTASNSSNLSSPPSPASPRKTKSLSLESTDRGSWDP
Chain of Ribosomal protein S6 kinase alpha-5 (Homo sapiens) (O75582 whole entry, looked up): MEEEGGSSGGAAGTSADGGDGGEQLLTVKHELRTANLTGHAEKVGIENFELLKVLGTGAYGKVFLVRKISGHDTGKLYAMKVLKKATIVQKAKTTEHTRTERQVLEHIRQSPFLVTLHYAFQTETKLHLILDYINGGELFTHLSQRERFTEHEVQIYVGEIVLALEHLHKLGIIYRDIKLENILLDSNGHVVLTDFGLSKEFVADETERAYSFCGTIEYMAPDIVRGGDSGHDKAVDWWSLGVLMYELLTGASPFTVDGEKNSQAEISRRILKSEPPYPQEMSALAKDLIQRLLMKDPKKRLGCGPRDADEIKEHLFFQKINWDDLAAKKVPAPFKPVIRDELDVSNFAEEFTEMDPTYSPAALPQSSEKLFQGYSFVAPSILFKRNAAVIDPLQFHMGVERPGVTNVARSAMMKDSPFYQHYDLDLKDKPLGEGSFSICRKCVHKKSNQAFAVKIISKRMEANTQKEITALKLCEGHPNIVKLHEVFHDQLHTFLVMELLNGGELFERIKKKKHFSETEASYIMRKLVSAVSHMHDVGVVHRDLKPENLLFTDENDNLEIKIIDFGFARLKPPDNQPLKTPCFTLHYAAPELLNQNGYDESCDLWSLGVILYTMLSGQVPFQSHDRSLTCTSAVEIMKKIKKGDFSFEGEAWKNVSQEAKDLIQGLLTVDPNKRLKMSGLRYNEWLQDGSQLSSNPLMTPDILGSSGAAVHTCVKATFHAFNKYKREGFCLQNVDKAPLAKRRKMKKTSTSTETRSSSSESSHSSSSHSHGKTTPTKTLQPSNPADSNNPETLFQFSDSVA
Chain of Protein kinase C beta type (Homo sapiens) (P05771 2-671 limits assumed): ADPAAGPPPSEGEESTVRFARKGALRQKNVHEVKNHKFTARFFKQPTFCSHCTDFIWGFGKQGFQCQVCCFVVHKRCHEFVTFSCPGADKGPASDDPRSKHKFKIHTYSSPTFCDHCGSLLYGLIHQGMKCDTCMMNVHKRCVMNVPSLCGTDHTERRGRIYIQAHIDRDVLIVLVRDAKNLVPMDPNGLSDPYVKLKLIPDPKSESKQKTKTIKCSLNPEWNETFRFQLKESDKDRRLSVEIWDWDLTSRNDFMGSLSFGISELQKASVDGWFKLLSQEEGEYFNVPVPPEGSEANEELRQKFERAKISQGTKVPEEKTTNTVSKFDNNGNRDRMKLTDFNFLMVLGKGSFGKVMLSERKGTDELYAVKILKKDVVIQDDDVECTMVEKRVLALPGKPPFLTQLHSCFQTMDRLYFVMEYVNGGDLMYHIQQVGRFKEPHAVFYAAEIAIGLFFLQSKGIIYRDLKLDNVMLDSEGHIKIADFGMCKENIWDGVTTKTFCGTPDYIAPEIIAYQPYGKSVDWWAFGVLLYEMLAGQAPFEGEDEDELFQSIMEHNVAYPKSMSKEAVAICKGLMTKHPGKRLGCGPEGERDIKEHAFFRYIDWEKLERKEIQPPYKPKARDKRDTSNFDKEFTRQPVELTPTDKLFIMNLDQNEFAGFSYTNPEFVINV
Chain of Ribosomal protein S6 kinase beta-1 (Homo sapiens) (P23443 whole entry, looked up): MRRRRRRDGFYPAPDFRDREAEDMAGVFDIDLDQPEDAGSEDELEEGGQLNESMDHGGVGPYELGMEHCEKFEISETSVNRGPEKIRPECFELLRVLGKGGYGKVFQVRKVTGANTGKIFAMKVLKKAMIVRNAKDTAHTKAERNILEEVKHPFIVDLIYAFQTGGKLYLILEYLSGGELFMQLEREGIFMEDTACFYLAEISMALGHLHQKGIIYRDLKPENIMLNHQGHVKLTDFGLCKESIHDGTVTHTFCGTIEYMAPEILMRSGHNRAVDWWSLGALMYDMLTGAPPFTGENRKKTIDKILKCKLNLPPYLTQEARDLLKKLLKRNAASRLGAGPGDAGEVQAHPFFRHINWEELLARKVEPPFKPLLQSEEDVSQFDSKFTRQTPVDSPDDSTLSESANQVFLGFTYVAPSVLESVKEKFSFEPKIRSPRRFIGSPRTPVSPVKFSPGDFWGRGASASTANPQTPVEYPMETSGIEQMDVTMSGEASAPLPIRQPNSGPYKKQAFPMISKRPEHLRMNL

CC(=O)Nc1cccc(C#Cc2cncnc2Nc2ccc(OCc3cccc(F)c3)c(Cl)c2)c1 showed an inhibition [1] of 1.39%, an inhibition [2] of 0.82% and an inhibition [3] of 1.53%. The inhibition [4] was 1.93%, the inhibition [5] was -3.6% and the inhibition [6] was -3.85%. The inhibition [7] was 1.16%, the inhibition [8] was 2.5% and the inhibition [9] was 2.04%. For the same compound, the inhibition [10] was 2.07%, the inhibition [11] was 2.17% and the inhibition [12] was 2.17%. It also gave an inhibition [13] of 4.12%, an inhibition [14] of 0.9% and an inhibition [15] of 2.2%. For the same compound, the inhibition [16] was 0.65%, the inhibition [17] was 0.21% and the inhibition [18] was 0.22%. For the same compound, the inhibition [19] was -0.44% and the inhibition [20] was 3.94%.

Cc1cccc(Nc2ncc(-c3ccccc3)o2)c1 gave an inhibition [1] of 7.36%, an inhibition [2] of 8.12% and an inhibition [3] of 0.54%. The inhibition [4] was 4.56%, the inhibition [5] was 2.55% and the inhibition [6] was 6.07%. The inhibition [7] was 1.23%, the inhibition [8] was 8.07% and the inhibition [9] was 1.43%. The inhibition [10] was 3.89%, the inhibition [11] was 1.5% and the inhibition [12] was 12.6%. The inhibition [13] was 13.8%, the inhibition [14] was 0.24% and the inhibition [15] was 3.41%. The inhibition [16] was 3.52%, the inhibition [17] was 5.79% and the inhibition [18] was 2.87%. The inhibition [19] was 0.87% and the inhibition [20] was 3.99%.

Work on Cc1cccc2c1NC(=O)/C2=N\Nc1ccc(S(N)(=O)=O)cc1 yielded an inhibition [1] of -1.02%, an inhibition [2] of -1.52% and an inhibition [3] of 1.33%. For the same compound, the inhibition [4] was 2.51%, the inhibition [5] was 2.97% and the inhibition [6] was 4.06%. For the same compound, the inhibition [7] was 1.89%, the inhibition [8] was 3.82% and the inhibition [9] was 1.66%. It also gave an inhibition [10] of 2.26%, an inhibition [11] of 2.44% and an inhibition [12] of 1.54%. For the same compound, the inhibition [13] was 2.59%, the inhibition [14] was 0.55% and the inhibition [15] was 5.16%. For the same compound, the inhibition [16] was 0.49%, the inhibition [17] was -1.37% and the inhibition [18] was 4.66%. For the same compound, the inhibition [19] was 3.34% and the inhibition [20] was -3%.

Work on COC(=O)Nc1nc2ccc(S(=O)(=O)c3ccc(NC(=O)Nc4cc(C(F)(F)F)ccc4F)cc3)cc2[nH]1 yielded an inhibition [1] of 0.58%, an inhibition [2] of -0.35% and an inhibition [3] of 1.96%. The inhibition [4] was 1.32%, the inhibition [5] was 2.41% and the inhibition [6] was 1.23%. It also gave an inhibition [7] of 0.77%, an inhibition [8] of 4.31% and an inhibition [9] of 2.42%. For the same compound, the inhibition [10] was 0.71%, the inhibition [11] was 1.73% and the inhibition [12] was 1.93%. It also gave an inhibition [13] of 1.3%, an inhibition [14] of 0.42% and an inhibition [15] of -0.51%. It also gave an inhibition [16] of 0.31%, an inhibition [17] of 0.32% and an inhibition [18] of 0.95%. The inhibition [19] was 2.18% and the inhibition [20] was 0.47%.

Work on CS(=O)(=O)CCNCc1coc(-c2ccc3ncnc(Nc4ccc(OCc5ccccc5)cc4)c3c2)c1 yielded an inhibition [1] of 2.17%, an inhibition [2] of 0.57% and an inhibition [3] of 0.72%. It also gave an inhibition [4] of 1.14%, an inhibition [5] of 1.49% and an inhibition [6] of 1.55%. For the same compound, the inhibition [7] was 2.52%, the inhibition [8] was 3.49% and the inhibition [9] was 0.79%. It also gave an inhibition [10] of 3.34%, an inhibition [11] of 6.29% and an inhibition [12] of 1.59%. For the same compound, the inhibition [13] was 2.39%, the inhibition [14] was 0.46% and the inhibition [15] was 1.78%. For the same compound, the inhibition [16] was 0.47%, the inhibition [17] was -1% and the inhibition [18] was 4.58%. It also gave an inhibition [19] of 3.63% and an inhibition [20] of -2.12%.

For Nc1nc(-c2ccc(F)cc2)c(-c2ccc3ncccc3n2)s1, the inhibition [1] was -0.11%, the inhibition [2] was 3.87% and the inhibition [3] was 0.89%. It also gave an inhibition [4] of 0.94%, an inhibition [5] of 3.54% and an inhibition [6] of 3.83%. The inhibition [7] was 3.18%, the inhibition [8] was 4.49% and the inhibition [9] was 2.53%. For the same compound, the inhibition [10] was 2.7%, the inhibition [11] was 3.99% and the inhibition [12] was 1.65%. The inhibition [13] was 3.75%, the inhibition [14] was 1.13% and the inhibition [15] was 2.9%. The inhibition [16] was 0.21%, the inhibition [17] was 3.92% and the inhibition [18] was 1.76%. It also gave an inhibition [19] of 6.71% and an inhibition [20] of 2.26%.

N#Cc1c(NC(=O)CN2CCOCC2)sc2c1CCCC2 gave an inhibition [1] of 0.22%, an inhibition [2] of 2.63% and an inhibition [3] of 0.43%. It also gave an inhibition [4] of 0.37%, an inhibition [5] of 3.16% and an inhibition [6] of 3.12%. For the same compound, the inhibition [7] was 2.5%, the inhibition [8] was 2% and the inhibition [9] was 2.57%. For the same compound, the inhibition [10] was 1.13%, the inhibition [11] was 2.07% and the inhibition [12] was 2.3%. The inhibition [13] was 1.82%, the inhibition [14] was 2.23% and the inhibition [15] was 5.72%. For the same compound, the inhibition [16] was 0.89%, the inhibition [17] was 2.05% and the inhibition [18] was 5.18%. The inhibition [19] was 3.17% and the inhibition [20] was 3.77%.
